From PubChem BioAssay (NCI) come the findings set out here.

Test systems include SR leukemia; RPMI-8226 leukemia; OVCAR-8 ovarian; OVCAR-5 ovarian; OVCAR-4 ovarian; SK-OV-3 ovarian; IGROV1 ovarian; OVCAR-3 ovarian; NCI/ADR-RES ovarian; T-47D breast; BT-549 breast; MDA-MB-435 melanoma; MCF7 breast; HCT-116 colon; HCC-2998 colon; KM12 colon; MDA-MB-468 breast.
Common to all, as to experiment: NCI-60 one-dose screen, 48 h (100 = growth as untreated, 0 = no growth, -100 = all killed)
Holding throughout (settings): 10 µM unless noted

About 83,000 compounds went through this panel and 20% of them were active in at least one assay; those are over-represented in the sample as a whole.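 Cells were grown in 96-well plates and exposed to the test compound at a single concentration for 48 hours; results are reported as percent growth, with values below 10 considered active.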 Unmarked numbers belong to inactive results. Activity calls are given as the source filed them.

For the molecule `COc1ccc(/C=C2\C(=O)Nc3ccc(Cl)cc32)cc1OCc1ccccn1`, the growth with SR leukemia was 31.4%; in the test with RPMI-8226 leukemia it was 39.5%; in the test on OVCAR-8 ovarian, 31.6%; in the test with OVCAR-5 ovarian, 50%; with OVCAR-4 ovarian it was 8.08% (active); with SK-OV-3 ovarian it was 63.3%. Moreover, the growth was 45.5% in the test on IGROV1 ovarian; 51.6% in the test with OVCAR-3 ovarian; 27.3% in the test on NCI/ADR-RES ovarian; 51.9% with T-47D breast; 46.1% in the test with BT-549 breast; 75.1% in the test with MDA-MB-435 melanoma. Further, the growth is 34.7% in the test on MCF7 breast; 21.1% in the test with HCT-116 colon; 79.6% in the test on HCC-2998 colon; 75.2% with KM12 colon; 59% in the test with MDA-MB-468 breast.
On to `Cc1ccc2c(N)c(C(=O)Nc3ccc(OC(F)(F)F)cc3)sc2n1`, for which the growth in the test with SR leukemia is 56.5%; in the test with RPMI-8226 leukemia, 46.9%; in the test on OVCAR-8 ovarian, 76.2%; with OVCAR-5 ovarian, 84.5%; in the test on OVCAR-4 ovarian, 52.1%; in the test on SK-OV-3 ovarian, 68.2%. Further, the growth with IGROV1 ovarian is 61.5%; with OVCAR-3 ovarian, 83%; with NCI/ADR-RES ovarian, 52.4%; in the test with T-47D breast, 27.3%; in the test on BT-549 breast, 86.8%; in the test on MDA-MB-435 melanoma, 68.9%. Also, the growth in the test on MCF7 breast is 39.4%; with HCT-116 colon, 58.8%; in the test on HCC-2998 colon, 90.9%; in the test with KM12 colon, 66.5%; with MDA-MB-468 breast, 15.9%.
In the case of `Cn1nc(C(F)(F)F)cc1-c1cc(Cl)c(COc2ccc(Cl)cc2)c(-c2ccc(Cl)c(C(F)(F)F)c2)c1O`, the growth in the test with SR leukemia is -32.4% (active); with RPMI-8226 leukemia it was -39.2% (active); with OVCAR-8 ovarian, -25.6% (active); in the test on OVCAR-5 ovarian it was -1.15% (active); with OVCAR-4 ovarian, 13.9%; in the test with SK-OV-3 ovarian, -14.5% (active). The growth with IGROV1 ovarian is 5.06% (active); in the test on OVCAR-3 ovarian, -8.73% (active); in the test with NCI/ADR-RES ovarian it was -34.8% (active); in the test with T-47D breast, 13.1%; in the test with BT-549 breast it was -51.6% (active); in the test on MDA-MB-435 melanoma, -34.4% (active). Also, the growth in the test with MCF7 breast is -14.3% (active); with HCT-116 colon, -62.2% (active); in the test with HCC-2998 colon it was -33.1% (active); in the test on KM12 colon it was -19.1% (active); in the test with MDA-MB-468 breast, -23.9% (active).
As to `Cc1c(C(=O)NNC(=O)c2ccc(Cl)cc2)nnn1-c1ccc(Br)cc1`, the growth is 84.3% with SR leukemia; 98.2% with RPMI-8226 leukemia; 103% with OVCAR-8 ovarian; 95.2% with OVCAR-5 ovarian; 96.5% in the test with OVCAR-4 ovarian; 90.2% in the test on SK-OV-3 ovarian. Moreover, the growth is 105% in the test on IGROV1 ovarian; 115% with OVCAR-3 ovarian; 97.5% in the test with NCI/ADR-RES ovarian; 93% in the test on T-47D breast; 96.5% with BT-549 breast; 100% in the test on MDA-MB-435 melanoma. Further, the growth in the test with MCF7 breast was 84.3%; in the test on HCT-116 colon, 89.5%; in the test with HCC-2998 colon it was 105%; with KM12 colon it was 104%; in the test with MDA-MB-468 breast it was 95.6%.
For `CSc1ccc(NC(=O)c2ccc3nnn(/C(C#N)=C/c4ccccn4)c3c2)cc1`, the growth was -6.85% (active) in the test on SR leukemia; -32.6% (active) in the test on RPMI-8226 leukemia; -60.6% (active) in the test with OVCAR-8 ovarian; -78.6% (active) with OVCAR-5 ovarian; -97.4% (active) with OVCAR-4 ovarian; 25.5% with SK-OV-3 ovarian. Moreover, the growth in the test on IGROV1 ovarian is -76.7% (active); in the test with OVCAR-3 ovarian, -70.7% (active); with NCI/ADR-RES ovarian, -83.9% (active); in the test with T-47D breast it was -73.4% (active); in the test on BT-549 breast, -70.4% (active); in the test on MDA-MB-435 melanoma, -78.4% (active). Also, the growth in the test with MCF7 breast is -71.3% (active); in the test on HCT-116 colon, 0.694% (active); with HCC-2998 colon it was -70.6% (active); in the test on KM12 colon, -70.4% (active); in the test on MDA-MB-468 breast, -71.3% (active).
`COc1cccc(-c2c(C#N)c(-c3ccc(Cl)cc3)nc3n[nH]c(-c4ccc(Cl)cc4)c23)c1`: the growth was 16.3% in the test with SR leukemia; 7.25% (active) with RPMI-8226 leukemia; 48.3% in the test with OVCAR-8 ovarian; 69% in the test on OVCAR-5 ovarian; 26.5% in the test on OVCAR-4 ovarian; 43.9% in the test on SK-OV-3 ovarian. The growth in the test with IGROV1 ovarian is 65.2%; with OVCAR-3 ovarian it was 58%; in the test with NCI/ADR-RES ovarian, 59.3%; with T-47D breast, 9.68% (active); in the test on BT-549 breast, 44%; in the test on MDA-MB-435 melanoma, 46%. The growth in the test on MCF7 breast is 36.2%; in the test on HCT-116 colon, 20.6%; with HCC-2998 colon, 56.6%; with KM12 colon, 32.5%; in the test on MDA-MB-468 breast, 61%.
For the molecule `C(=C\c1cc(/C=C/c2ccccc2)c2ccccc2n1)/c1ccccc1`, the growth in the test on SR leukemia was 36.7%; in the test on RPMI-8226 leukemia, 25.3%; in the test with OVCAR-8 ovarian it was 78.4%; with OVCAR-5 ovarian it was 136%; in the test on OVCAR-4 ovarian it was 98.6%; in the test with SK-OV-3 ovarian, 121%. Further, the growth with IGROV1 ovarian is 118%; in the test on OVCAR-3 ovarian it was 103%; with NCI/ADR-RES ovarian, 69.7%; in the test on T-47D breast, 78.3%; in the test with BT-549 breast it was 126%; in the test with MDA-MB-435 melanoma it was 84.8%. Besides, the growth in the test on MCF7 breast is 37.3%; in the test on HCT-116 colon, 17.3%; in the test with HCC-2998 colon, 101%; with KM12 colon, 95.6%; in the test with MDA-MB-468 breast it was 107%.
For `O=C(O)c1ccc(-c2ccc(/C=N/NC(=O)c3[nH]c4ccc(Br)cc4c3-c3ccccc3)o2)cc1`, the growth in the test with SR leukemia is 5.35% (active); in the test with RPMI-8226 leukemia, 14.8%; in the test on OVCAR-8 ovarian it was -15.4% (active); in the test on OVCAR-5 ovarian, 75.9%; with OVCAR-4 ovarian it was 38%; in the test with SK-OV-3 ovarian it was 41.1%. Also, the growth was 17.8% in the test with IGROV1 ovarian; 1.4% (active) in the test with OVCAR-3 ovarian; 18.1% in the test on NCI/ADR-RES ovarian; 15.1% in the test with T-47D breast; -7.86% (active) in the test with BT-549 breast; -49.6% (active) in the test with MDA-MB-435 melanoma. Further, the growth is 9.15% (active) with MCF7 breast; 9.56% (active) with HCT-116 colon; 5.76% (active) in the test on HCC-2998 colon; 11.9% in the test on KM12 colon; -12.4% (active) with MDA-MB-468 breast.
For `COc1cc(-c2cc(-c3cccc(OCC(=O)O)c3)[nH]c(=O)c2C#N)cc(OC)c1OC`, the growth is 83.6% in the test on SR leukemia; 98.6% in the test with RPMI-8226 leukemia; 102% in the test on OVCAR-8 ovarian; 96.8% in the test with OVCAR-5 ovarian; 98.2% in the test on OVCAR-4 ovarian; 100% with SK-OV-3 ovarian. In addition, the growth in the test on IGROV1 ovarian is 109%; in the test with OVCAR-3 ovarian, 110%; in the test with NCI/ADR-RES ovarian, 104%; in the test on T-47D breast, 103%; in the test with BT-549 breast, 100%; in the test on MDA-MB-435 melanoma, 106%. Besides, the growth in the test on MCF7 breast was 97.1%; in the test with HCT-116 colon it was 92.8%; with HCC-2998 colon, 110%; in the test with KM12 colon, 105%; with MDA-MB-468 breast, 96.7%.
Turning to `CC(=O)Oc1ccccc1C(=O)[Se]CC(=O)Nc1cccc(C(F)(F)F)c1`, the growth was 31.2% with SR leukemia; 35.6% in the test with RPMI-8226 leukemia; -46.6% (active) in the test with OVCAR-8 ovarian; -30.9% (active) in the test with OVCAR-5 ovarian; 39.6% in the test with OVCAR-4 ovarian; 0.121% (active) in the test with SK-OV-3 ovarian. Moreover, the growth with IGROV1 ovarian was -64.9% (active); in the test with OVCAR-3 ovarian, -12% (active); in the test with NCI/ADR-RES ovarian, -63.8% (active); in the test with T-47D breast it was 56.5%; with BT-549 breast, -91% (active); in the test on MDA-MB-435 melanoma it was -29.7% (active). The growth is 3.36% (active) in the test with MCF7 breast; -47.7% (active) in the test with HCT-116 colon; 60% in the test with HCC-2998 colon; 25.3% in the test on KM12 colon; -88.8% (active) with MDA-MB-468 breast.
